Measured values reported in PubChem BioAssay (NCATS).
Records with an inconclusive call do not appear. Active and inactive are the calls of the source. Calls come from the whole dose curve; as a rule, active = well fitted inhibition curve with a large enough effect; inconclusive = small, poorly fitted or top-dose-only effect; inactive = flat fitted curve, though single readings scatter.

What was measured:
[1] = qHTS profiling for inhibitors of Plasmodium falciparum proliferation (AID 504749); note: nearly all actives have a fitted effect of over 60% in size;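 for activity, negative = inhibition: 0% = DMSO vehicle and full inhibition = artemisinin control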; conditions: P. falciparum in erythrocytes, SYBR Green DNA, 72 h, at 28.7 µM (top of the series)
How it was run: (§1)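 Quantitative HTS: compounds pinned into medium, infected erythrocytes added (0.3% parasitemia, 2.5% hematocrit), 72 h culture at 37 C under 5% CO2. Saponin/Triton lysis with SYBR Green I, overnight RT, then fluorescence read.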

[2] = system: 3D7; assay: as above; conditions: P. falciparum in erythrocytes, SYBR Green DNA, 72 h; series mostly up to 28.7 µM
How it was run: as §1

[3] = system: 7G8; assay: as above; conditions: P. falciparum in erythrocytes, SYBR Green DNA, 72 h; series mostly up to 28.7 µM
How it was run: as §1

[4] = system: AA1029; assay: as above; conditions: P. falciparum in erythrocytes, SYBR Green DNA, 72 h; series mostly up to 28.7 µM
How it was run: as §1

[5] = system: AS120; assay: as above; conditions: P. falciparum in erythrocytes, SYBR Green DNA, 72 h; series mostly up to 28.7 µM
How it was run: as §1

[6] = system: ATS95; assay: as above; conditions: P. falciparum in erythrocytes, SYBR Green DNA, 72 h; series mostly up to 28.7 µM
How it was run: as §1

[7] = system: C2A; assay: as above; conditions: P. falciparum in erythrocytes, SYBR Green DNA, 72 h; series mostly up to 28.7 µM
How it was run: as §1

[8] = system: CP185; assay: as above; conditions: P. falciparum in erythrocytes, SYBR Green DNA, 72 h; series mostly up to 28.7 µM
How it was run: as §1

[9] = system: CP191; assay: as above; conditions: P. falciparum in erythrocytes, SYBR Green DNA, 72 h; series mostly up to 28.7 µM
How it was run: as §1

[10] = system: CP192; assay: as above; conditions: P. falciparum in erythrocytes, SYBR Green DNA, 72 h; series mostly up to 28.7 µM
How it was run: as §1

[11] = system: CP201; assay: as above; conditions: P. falciparum in erythrocytes, SYBR Green DNA, 72 h; series mostly up to 28.7 µM
How it was run: as §1

[12] = system: CP203; assay: as above; conditions: P. falciparum in erythrocytes, SYBR Green DNA, 72 h; series mostly up to 28.7 µM
How it was run: as §1

[13] = system: CP211; assay: as above; conditions: P. falciparum in erythrocytes, SYBR Green DNA, 72 h; series mostly up to 28.7 µM
How it was run: as §1

[14] = system: CP215; assay: as above; conditions: P. falciparum in erythrocytes, SYBR Green DNA, 72 h; series mostly up to 28.7 µM
How it was run: as §1

[15] = system: CP217; assay: as above; conditions: P. falciparum in erythrocytes, SYBR Green DNA, 72 h; series mostly up to 28.7 µM
How it was run: as §1

[16] = system: CP238; assay: as above; conditions: P. falciparum in erythrocytes, SYBR Green DNA, 72 h; series mostly up to 28.7 µM
How it was run: as §1

[17] = system: CP247; assay: as above; conditions: P. falciparum in erythrocytes, SYBR Green DNA, 72 h; series mostly up to 28.7 µM
How it was run: as §1

[18] = system: ATS189; assay: as above; conditions: P. falciparum in erythrocytes, SYBR Green DNA, 72 h; series mostly up to 28.7 µM
How it was run: as §1

[19] = system: CP194; assay: as above; conditions: P. falciparum in erythrocytes, SYBR Green DNA, 72 h; series mostly up to 28.7 µM
How it was run: as §1

[20] = system: CP237; assay: as above; conditions: P. falciparum in erythrocytes, SYBR Green DNA, 72 h; series mostly up to 28.7 µM
How it was run: as §1
Potency is the fitted concentration of half-maximal effect.

CCOC(=O)C1=C(COCCN)NC(C)=C(C(=O)OC)C1c1ccccc1Cl (stereo not given)
inactive: activity, negative = inhibition ([1]; parasite line A) -0.523% | activity, negative = inhibition ([1]; parasite line B) -8.98% | Potency [2] | Potency [4] | Potency [5] | Potency [6] | Potency [7] | Potency [8] | Potency [9] | Potency [10] | Potency [11] | Potency [12] | Potency [13] | Potency [14] | Potency [15] | Potency [16] | Potency [17]
active: Potency [3] 11.2 µM

O=C(O)/C=C/c1ccccc1
inactive: activity, negative = inhibition ([1]; parasite line A) -6.43% | activity, negative = inhibition ([1]; parasite line B) 4.85% | Potency [2] | Potency [3] | Potency [4] | Potency [5] | Potency [18] | Potency [6] | Potency [7] | Potency [8] | Potency [9] | Potency [10] | Potency [19] | Potency [11] | Potency [13] | Potency [14] | Potency [15] | Potency [20] | Potency [16] | Potency [17]

CCN(CC)CCOC(=O)c1cccnc1
inactive: activity, negative = inhibition ([1]; parasite line A) -11.6% | activity, negative = inhibition ([1]; parasite line B) -3.84% | Potency [2] | Potency [3] | Potency [4] | Potency [5] | Potency [18] | Potency [7] | Potency [8] | Potency [10] | Potency [19] | Potency [12] | Potency [13] | Potency [14] | Potency [15]

CC1CC(OC(=O)C(O)c2ccccc2)CC(C)(C)C1 (stereo not given)
inactive: activity, negative = inhibition ([1]; parasite line A) -16% | activity, negative = inhibition ([1]; parasite line B) -1.53% | Potency [2] | Potency [3] | Potency [4] | Potency [5] | Potency [18] | Potency [6] | Potency [7] | Potency [8] | Potency [9] | Potency [19] | Potency [11] | Potency [12] | Potency [13] | Potency [14] | Potency [15] | Potency [20] | Potency [16] | Potency [17]

Cc1ccc(C(C)(C)c2ccc(C)cc2)cc1
inactive: activity, negative = inhibition ([1]; parasite line A) 2.11% | activity, negative = inhibition ([1]; parasite line B) -1.44% | Potency [2] | Potency [3] | Potency [4] | Potency [5] | Potency [18] | Potency [6] | Potency [7] | Potency [8] | Potency [9] | Potency [10] | Potency [19] | Potency [11] | Potency [13] | Potency [14] | Potency [15] | Potency [20] | Potency [16] | Potency [17]

CC(=O)[O][Al][O]C(C)=O
inactive: activity, negative = inhibition ([1]; parasite line A) 4.56% | activity, negative = inhibition ([1]; parasite line B) 3.22% | Potency [2] | Potency [3] | Potency [4] | Potency [5] | Potency [18] | Potency [6] | Potency [7] | Potency [8] | Potency [9] | Potency [19] | Potency [11] | Potency [14] | Potency [15] | Potency [20] | Potency [16] | Potency [17]

C[C@H](CCCC(C)(C)O)[C@H]1CC[C@H]2[C@@H]3CC=C4C[C@@H](O)CC[C@]4(C)[C@H]3CC[C@]12C
inactive: activity, negative = inhibition ([1]; parasite line A) 13.3% | activity, negative = inhibition ([1]; parasite line B) 17.1% | Potency [2] | Potency [4] | Potency [5] | Potency [18] | Potency [6] | Potency [7] | Potency [8] | Potency [9] | Potency [10] | Potency [19] | Potency [11] | Potency [13] | Potency [14] | Potency [15] | Potency [16] | Potency [17]
active: Potency [3] 11.2 µM
